Calls of active or inactive are those of the source.
What was measured:
[1] = tested on: PRMT1 (protein arginine N-methyltransferase 1); experiment: PRMT1 binders on small-molecule microarrays, primary screen, biochemical, small-molecule microarray, 635 nm fluorescence (AID 1088); details: small-molecule microarray binding, higher = more signal;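 also: binding of Prmt1 protein to compounds spotted on small-molecule microarray slides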
[2] = yeast growth modulation, basal conditions, primary screen, YJM789 clinical isolate, OD600, 24 h (AID 1089);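 also: growth of clinical yeast isolate S. cerevisiae YJM 789 seeded 1000 cells per well; test concentration not given here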; details: S. cerevisiae YJM789 growth, higher = more signal, called active from +8 up or from −8 down
[3] = fission yeast growth modulation, primary screen, strain 972, OD600, 24 h, no modulator (AID 1090);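 also: basal condition with compound alone and no growth modifier present; test concentration not given here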; details: S. pombe 972 growth, higher = more signal, called active from +8 up or from −8 down
[4] = S. cerevisiae growth modulation with rapamycin, primary screen, strain BY4716, OD600, 96 h (AID 1091); details: higher = more signal, called active from +8 up or from −8 down; also: test concentration not given here
[5] = target: Torsin-1A-interacting protein 2 (Homo sapiens) (UniProt Q8NFQ8); experiment: LULL1 binders on small-molecule microarray, primary screen, cell lysate, human LULL1 lysate, 635/667 nm fluorescence (AID 1092); details: hLULL1 lysate binding, 635 nm fluorescence, higher = more signal;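 also: probe is lysate of COS7 cells overexpressing human LULL1; score merges per-feature 667 nm fluorescence with signal-to-noise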
Chain of Torsin-1A-interacting protein 2 (Homo sapiens) (Q8NFQ8 whole entry, looked up): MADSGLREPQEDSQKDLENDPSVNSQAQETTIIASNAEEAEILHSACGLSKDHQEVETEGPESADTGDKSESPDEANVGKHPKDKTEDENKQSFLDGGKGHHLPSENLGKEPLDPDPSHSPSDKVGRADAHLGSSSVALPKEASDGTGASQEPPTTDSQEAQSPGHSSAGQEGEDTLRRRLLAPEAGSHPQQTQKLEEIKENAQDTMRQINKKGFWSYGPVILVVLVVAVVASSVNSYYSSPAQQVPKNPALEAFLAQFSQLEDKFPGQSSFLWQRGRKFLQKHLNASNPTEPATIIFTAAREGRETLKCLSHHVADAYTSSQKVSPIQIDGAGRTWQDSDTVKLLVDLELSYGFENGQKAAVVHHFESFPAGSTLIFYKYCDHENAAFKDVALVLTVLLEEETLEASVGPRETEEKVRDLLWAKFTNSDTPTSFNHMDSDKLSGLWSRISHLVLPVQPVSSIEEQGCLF

[6] = E. coli growth modulation, two-sided OD650, primary screen, E. coli filamentation project, strain DRC41, 24 h (AID 1093); details: OD650, 24 h, higher = more signal, called active from +8 up or from −8 down;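 also: MC1000 strain lacking acrAB efflux and sulA so SOS filamentation is blocked; test concentration not given here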
[7] = small-molecule microarray binders of probe aLefty2, primary screen, biochemical, biotinylated probe, 635/667 nm fluorescence (AID 1094); details: higher = more signal;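 also: score merges spot fluorescence near 667 nm with spot signal-to-noise ratio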
[8] = tested on: Noggin (protein binding on small-molecule microarray); experiment: Noggin binders on small-molecule microarray, primary screen, biochemical, 635/667 nm fluorescence (AID 1095); details: 635 nm fluorescence, higher = more signal;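 also: score merges 667 nm feature fluorescence with signal to noise over triplicate slides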
[9] = target: Neurogenic locus notch homolog protein 3 (Homo sapiens) (UniProt Q9UM47); experiment: NOTCH3 binders on small-molecule microarray, primary screen, biochemical, 635/667 nm fluorescence (AID 1096); details: NOTCH3 binding, 635 nm fluorescence, higher = more signal
Chain of Neurogenic locus notch homolog protein 3 (Homo sapiens) (Q9UM47 whole entry, looked up): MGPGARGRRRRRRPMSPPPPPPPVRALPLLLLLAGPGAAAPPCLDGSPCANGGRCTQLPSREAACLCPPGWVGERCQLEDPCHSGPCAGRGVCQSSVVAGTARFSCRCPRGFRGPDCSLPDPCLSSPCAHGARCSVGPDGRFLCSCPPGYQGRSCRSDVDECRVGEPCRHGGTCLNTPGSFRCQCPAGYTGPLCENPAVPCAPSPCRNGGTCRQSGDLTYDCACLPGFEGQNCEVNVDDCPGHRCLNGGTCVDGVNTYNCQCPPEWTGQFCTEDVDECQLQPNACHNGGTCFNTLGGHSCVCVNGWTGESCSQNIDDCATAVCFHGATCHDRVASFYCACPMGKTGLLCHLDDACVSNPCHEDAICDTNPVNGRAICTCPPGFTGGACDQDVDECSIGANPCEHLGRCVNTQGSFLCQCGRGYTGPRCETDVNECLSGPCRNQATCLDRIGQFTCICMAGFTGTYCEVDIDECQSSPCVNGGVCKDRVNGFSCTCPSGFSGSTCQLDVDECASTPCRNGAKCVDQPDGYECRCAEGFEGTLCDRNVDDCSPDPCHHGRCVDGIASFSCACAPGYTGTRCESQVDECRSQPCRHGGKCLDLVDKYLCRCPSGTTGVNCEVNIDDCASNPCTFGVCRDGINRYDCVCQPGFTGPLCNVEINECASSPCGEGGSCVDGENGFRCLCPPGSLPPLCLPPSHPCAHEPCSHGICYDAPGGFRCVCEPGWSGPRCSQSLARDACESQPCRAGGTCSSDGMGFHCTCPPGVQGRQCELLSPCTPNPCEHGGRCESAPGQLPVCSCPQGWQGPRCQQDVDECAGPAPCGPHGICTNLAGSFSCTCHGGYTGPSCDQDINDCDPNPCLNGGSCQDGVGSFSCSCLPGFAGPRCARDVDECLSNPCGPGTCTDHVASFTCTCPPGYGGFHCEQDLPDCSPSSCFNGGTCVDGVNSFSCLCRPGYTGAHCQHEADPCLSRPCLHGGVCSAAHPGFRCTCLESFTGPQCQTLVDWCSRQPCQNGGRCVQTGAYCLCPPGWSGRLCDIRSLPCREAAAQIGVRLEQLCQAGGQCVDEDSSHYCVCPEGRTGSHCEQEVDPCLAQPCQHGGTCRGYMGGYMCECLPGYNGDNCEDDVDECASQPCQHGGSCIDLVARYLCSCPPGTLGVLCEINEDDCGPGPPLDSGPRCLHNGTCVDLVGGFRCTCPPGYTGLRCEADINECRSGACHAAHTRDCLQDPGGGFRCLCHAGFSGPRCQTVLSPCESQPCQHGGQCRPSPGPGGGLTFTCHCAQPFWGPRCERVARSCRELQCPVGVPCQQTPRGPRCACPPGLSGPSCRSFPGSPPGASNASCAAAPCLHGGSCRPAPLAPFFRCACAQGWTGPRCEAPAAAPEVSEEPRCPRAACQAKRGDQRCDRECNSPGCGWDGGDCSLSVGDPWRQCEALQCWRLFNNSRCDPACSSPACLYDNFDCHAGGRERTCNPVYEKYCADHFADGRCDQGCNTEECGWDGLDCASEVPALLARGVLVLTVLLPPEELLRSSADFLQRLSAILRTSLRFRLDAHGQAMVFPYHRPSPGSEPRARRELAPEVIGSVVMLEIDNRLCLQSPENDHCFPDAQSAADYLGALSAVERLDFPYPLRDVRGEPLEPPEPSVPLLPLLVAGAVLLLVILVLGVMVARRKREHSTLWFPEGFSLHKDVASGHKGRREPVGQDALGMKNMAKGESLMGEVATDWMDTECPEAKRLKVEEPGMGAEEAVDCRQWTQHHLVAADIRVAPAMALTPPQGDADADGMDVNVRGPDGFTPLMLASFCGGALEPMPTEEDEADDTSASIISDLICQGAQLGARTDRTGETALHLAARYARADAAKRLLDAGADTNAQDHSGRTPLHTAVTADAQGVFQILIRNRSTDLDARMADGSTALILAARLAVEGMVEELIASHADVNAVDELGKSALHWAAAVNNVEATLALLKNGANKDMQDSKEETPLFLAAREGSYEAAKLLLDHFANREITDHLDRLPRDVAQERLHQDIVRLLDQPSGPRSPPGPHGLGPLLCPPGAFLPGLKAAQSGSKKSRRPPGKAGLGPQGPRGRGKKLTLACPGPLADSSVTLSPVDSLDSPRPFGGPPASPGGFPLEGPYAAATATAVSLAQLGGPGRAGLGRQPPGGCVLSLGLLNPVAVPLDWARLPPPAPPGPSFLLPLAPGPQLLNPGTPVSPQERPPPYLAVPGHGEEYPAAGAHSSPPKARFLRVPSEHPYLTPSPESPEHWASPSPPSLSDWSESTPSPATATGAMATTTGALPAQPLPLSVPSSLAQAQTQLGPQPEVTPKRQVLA

[10] = small-molecule microarray binders of probe aEGFR, primary screen, biochemical, biotinylated probe, 635/667 nm fluorescence (AID 1097); details: higher = more signal;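 also: probe is a biotinylated anti-EGFR antibody binding compounds printed on slides; score combines fluorescence near 667 nm and signal to noise of each spot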
[11] = tested on: Plasmodium falciparum Sir2 (PF13_0152, Sir2A); experiment: pfSir2 binders on small-molecule microarrays, primary screen, biochemical, small-molecule microarray, 635 nm fluorescence (AID 1098); details: small-molecule microarray binding, fluorescence 635 nm; higher = more signal;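 also: score merges spot fluorescence intensity with its signal-to-noise ratio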
[12] = small-molecule microarray binders of probe aDKK1, primary screen, biochemical, biotinylated probe, 635/667 nm fluorescence (AID 1099); details: higher = more signal;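 also: score merges 667nm spot fluorescence with signal to noise across triplicate slides; reference of the scale not given here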
[13] = small-molecule microarray binders of probe aCHRDL2, primary screen, biochemical, biotinylated probe, 635/667 nm fluorescence (AID 1100); details: higher = more signal
[14] = splicing luciferase reporter signal modulators, primary screen, spliceosome inhibition project, cell-based, HEK293, splice +/- reporter (AID 1101); details: luminescence, 24 h, higher = more signal, called active from +8 up or from −8 down;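 also: HEK293 cells carrying a splicing-competent luciferase reporter gene; test concentration not given here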
[15] = target: Fibroblast growth factor 10 (Homo sapiens) (UniProt O15520); experiment: FGF10 binders on small-molecule microarrays, primary screen, biochemical, small-molecule microarray, 635 nm fluorescence (AID 1102); details: FGF10 binding, fluorescence 635 nm, higher = more signal
Chain of Fibroblast growth factor 10 (Homo sapiens) (O15520 whole entry, looked up): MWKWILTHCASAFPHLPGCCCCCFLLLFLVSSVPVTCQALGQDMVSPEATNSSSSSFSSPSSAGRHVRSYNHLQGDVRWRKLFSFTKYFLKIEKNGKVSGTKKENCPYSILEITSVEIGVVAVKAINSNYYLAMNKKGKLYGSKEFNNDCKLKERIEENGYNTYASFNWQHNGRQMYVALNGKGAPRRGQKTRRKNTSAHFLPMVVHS

[16] = tested on: glycogen synthase kinase-3 (GSK3A per assay name; protocol says GSK3B); experiment: GSK3 binders on small-molecule microarrays, primary screen, biochemical, small-molecule microarray, 635 nm fluorescence, GSK3A (AID 1103); details: small-molecule microarray binding, fluorescence 635 nm; higher = more signal; also: the record names both GSK3A and GSK3B
[17] = target: Epidermal growth factor receptor (Homo sapiens) (UniProt P00533); experiment: EGFR binders on small-molecule microarrays, primary screen, biochemical, small-molecule microarray, 635 nm fluorescence (AID 1104); details: EGFR binding, higher = more signal;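 also: score merges 667 nm emission intensity with spot signal to noise over triplicate slides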
Chain of Epidermal growth factor receptor (Homo sapiens) (P00533 whole entry, looked up): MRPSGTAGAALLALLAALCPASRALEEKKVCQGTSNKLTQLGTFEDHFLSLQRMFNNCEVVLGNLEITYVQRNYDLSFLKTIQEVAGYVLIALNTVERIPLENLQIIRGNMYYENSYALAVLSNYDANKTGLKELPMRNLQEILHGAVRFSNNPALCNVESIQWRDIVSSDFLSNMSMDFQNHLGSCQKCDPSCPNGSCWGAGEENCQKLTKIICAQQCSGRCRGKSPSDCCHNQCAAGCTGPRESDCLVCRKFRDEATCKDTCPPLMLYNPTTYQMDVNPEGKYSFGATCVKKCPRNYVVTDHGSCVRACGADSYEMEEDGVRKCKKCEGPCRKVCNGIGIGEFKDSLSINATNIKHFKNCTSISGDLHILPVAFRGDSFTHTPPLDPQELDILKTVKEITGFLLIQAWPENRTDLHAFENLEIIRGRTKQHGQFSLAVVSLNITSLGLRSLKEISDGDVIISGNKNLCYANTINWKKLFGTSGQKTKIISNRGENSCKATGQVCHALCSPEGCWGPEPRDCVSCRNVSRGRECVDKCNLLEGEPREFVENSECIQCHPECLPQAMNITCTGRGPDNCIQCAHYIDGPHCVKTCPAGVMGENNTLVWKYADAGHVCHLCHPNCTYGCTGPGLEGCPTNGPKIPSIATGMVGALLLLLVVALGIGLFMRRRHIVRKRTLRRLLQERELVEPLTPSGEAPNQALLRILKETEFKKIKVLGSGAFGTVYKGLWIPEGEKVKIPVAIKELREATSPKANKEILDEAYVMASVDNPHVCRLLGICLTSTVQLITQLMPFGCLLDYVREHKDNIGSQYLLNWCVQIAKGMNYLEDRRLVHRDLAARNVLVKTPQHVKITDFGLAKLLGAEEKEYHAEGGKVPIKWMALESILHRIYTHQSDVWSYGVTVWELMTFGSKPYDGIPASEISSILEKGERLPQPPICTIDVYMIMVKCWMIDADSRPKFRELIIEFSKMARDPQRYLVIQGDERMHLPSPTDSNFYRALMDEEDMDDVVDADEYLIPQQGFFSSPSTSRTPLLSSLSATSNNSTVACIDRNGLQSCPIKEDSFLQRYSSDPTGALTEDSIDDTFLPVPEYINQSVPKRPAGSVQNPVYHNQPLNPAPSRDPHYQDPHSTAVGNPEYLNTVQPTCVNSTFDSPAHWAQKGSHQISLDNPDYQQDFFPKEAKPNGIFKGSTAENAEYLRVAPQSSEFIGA

[18] = target: Follistatin-related protein 3 (Homo sapiens) (UniProt O95633); experiment: FSTL3 binders on small-molecule microarrays, primary screen, biochemical, small-molecule microarray, 635 nm fluorescence (AID 1105); details: FSTL3 binding, higher = more signal;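 also: score merges emission near 667 nm and signal to noise per printed spot across three slides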
Chain of Follistatin-related protein 3 (Homo sapiens) (O95633 whole entry, looked up): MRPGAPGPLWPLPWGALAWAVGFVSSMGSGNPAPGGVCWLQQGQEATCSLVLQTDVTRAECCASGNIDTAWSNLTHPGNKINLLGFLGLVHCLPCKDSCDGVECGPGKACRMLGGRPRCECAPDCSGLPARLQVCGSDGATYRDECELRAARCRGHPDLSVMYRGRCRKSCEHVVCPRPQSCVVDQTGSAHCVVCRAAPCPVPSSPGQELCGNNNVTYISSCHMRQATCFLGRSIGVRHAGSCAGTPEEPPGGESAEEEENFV

[19] = target: Dickkopf-related protein 1 (Homo sapiens) (UniProt O94907); experiment: DKK1 binders on small-molecule microarrays, primary screen, biochemical, small-molecule microarray, 635 nm fluorescence scan (AID 1106); details: DKK1 binding, higher = more signal;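 also: score merges emission near 667 nm with signal to noise over three replicate slides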
Chain of Dickkopf-related protein 1 (Homo sapiens) (O94907 whole entry, looked up): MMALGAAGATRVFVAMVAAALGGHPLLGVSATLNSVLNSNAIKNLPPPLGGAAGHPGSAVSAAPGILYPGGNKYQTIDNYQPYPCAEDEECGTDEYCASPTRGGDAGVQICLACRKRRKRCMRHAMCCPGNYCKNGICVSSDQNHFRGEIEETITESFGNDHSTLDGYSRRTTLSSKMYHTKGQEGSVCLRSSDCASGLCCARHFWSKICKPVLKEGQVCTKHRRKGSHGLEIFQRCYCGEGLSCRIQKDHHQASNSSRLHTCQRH

[20] = tested on: Inhibin beta A chain (activin A); experiment: INHBA (activin A) binders on microarrays, primary screen, biochemical, small-molecule microarray, 635 nm fluorescence scan (AID 1107); details: small-molecule microarray binding, higher = more signal;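 also: mouse activin A protein probed at 4.33 µg/mL on printed slides; score merges bound-protein fluorescence near 667 nm with spot signal-to-noise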

SMILES	composite z-score [1]	z-score [2]	z-score [3]	z-score [4]	composite z-score [5]	z-score [6]	composite z-score [7]	composite z-score [8]	composite z-score [9]	composite z-score [10]	composite z-score [11]	composite z-score [12]	composite z-score [13]	z-score [14]	composite z-score [15]	composite z-score [16]	composite z-score [17]	composite z-score [18]	composite z-score [19]	composite z-score [20]
CC(C)NC(=O)[C@@H]1c2ccccc2C(=O)N(Cc2ccc(OC(F)(F)F)cc2)[C@H]1c1ccc(CO)cc1	1.54	0.0263 (inactive)	-1.24 (inactive)	-1.51 (inactive)	2.67	-1.48 (inactive)	0.734	0.756	1.11	0.587	0.471	1.21	0.696	-0.211 (inactive)	1.25	1.3	0.272	1.37	0.657	0.237
COCCOC(=O)N1C(=O)[C@@]2(c3cc(C#CCCO)ccc31)[C@H](c1ccc(OCCO)cc1)N1[C@H](c3ccccc3)[C@H](c3ccccc3)OC(=O)[C@H]1[C@@H]2C(=O)N1CCCCCCC1	1.54	0.869 (inactive)	0.277 (inactive)	3.69 (inactive)	2.82	-0.405 (inactive)	1.62	1.49	1.04	0.611	1.23	2.43	1.51	0.458 (inactive)	1.25	1.32	1.32	1.54	1.85	1.73
CCCN1C(=O)[C@@]2(c3ccc([N+](=O)[O-])cc3)CC(=O)N(CC34CC5CC(CC(C5)C3)C4)[C@@H]2c2ccc(CO)cc21	-0.247	-0.962 (inactive)	-0.365 (inactive)	-1.93 (inactive)	0.162	-0.19 (inactive)	-0.0099	0.047	-0.184	0.142	-0.596	0.0721	0.342	0.331 (inactive)	-0.334	-0.619	-0.381	-0.701	-0.626	0.378
CC(=O)NCCCC[C@@H]1NC(=O)[C@H]2C[C@@H](C(=O)NCCCCCCNC(=O)CS)[C@@H](c3cccc(OCCO)c3)N2C1=O	1.56	0.828 (inactive)	0.257 (inactive)	1.28 (inactive)	2.65	-0.488 (inactive)	-0.0187	0.153	0.846	-0.123	1.72	-0.11	0.642	-0.662 (inactive)	0.816	1.15	-0.316	0.225	0.363	0.339
CCCCC(O)C1C=CC2C(=O)N(c3ccccc3)C(=O)C2N1Nc1ccc(C#N)cc1 (stereo not given)	0.771	0.243 (inactive)	0.634 (inactive)	1.64 (inactive)	3.14	-1.11 (inactive)	0.444	-0.358	0.473	0.247	1.11	1.12	0.906	0.12 (inactive)	0.398	0.383	0.0738	-0.0673	-0.579	0.513
C=CCC(OC(C)=O)[C@@H]1[C@@H](N(Cc2cccc3ccccc23)C(=O)Cc2ccc(OC)cc2)c2cc(OCCCO)ccc2N1C(=O)Cc1ccc2ccccc2c1 (stereo not given in full)	0.402	-0.0978 (inactive)	0.374 (inactive)	-1.51 (inactive)	0.574	-0.079 (inactive)	-0.0911	0.656	-0.87	-0.0828	0.067	-0.237	0.087	-0.738 (inactive)	-0.0821	-0.227	0.0289	0.404	0.073	0.68
CC(C)(C)N1CC=CC23O[C@@H]4/C=C\CCCOC(=O)C4[C@H]2C(=O)N(CCCO)[C@@H]3C1=O (stereo not given in full)	0.477	-1.01 (inactive)	0.0214 (inactive)	-0.766 (inactive)	1.11	-0.282 (inactive)	-0.279	-0.877	0.0017	-0.129	1.18	-0.396	-0.006	0.539 (inactive)	-0.795	-0.416	-1.33	-0.996	-1.07	0.076
COCCn1c(C(=O)N(C)C)cc2c1C[C@H]1CN(C(=O)c3ccccc3)[C@@](Cc3ccc(OC)cc3)(C(=O)OC)[C@@H]21	-0.325	1.15 (inactive)	1.82 (inactive)	2.03 (inactive)	3.31	-0.332 (inactive)	0.43	-0.465	1.1	0.0634	0.816	0.785	1.34	-0.346 (inactive)	0.26	0.22	0.0351	0.324	-0.745	1.21
CC(C)C(CO)N1C(=O)[C@@H]2C3C(=O)OCCC/C=C\[C@H]3OC23C=CCN(Cc2ccccc2)C(=O)[C@@H]13 (stereo not given in full)	-0.928	-0.43 (inactive)	-0.912 (inactive)	-0.542 (inactive)	1.18	1.3 (inactive)	-0.0598	-0.989	-0.0928	-0.148	1.38	-0.0827	0.554	-0.0848 (inactive)	0.0565	-0.54	-1.01	-0.794	-0.551	0.111
CC(C)c1nc2cc(Br)ccc2c(=O)o1	-0.0152	-0.0363 (inactive)	0.347 (inactive)	-0.26 (inactive)	2.97	0.501 (inactive)	-0.0823	0.0534	0.567	-0.0535	0.338	0.444	-0.123	1.44 (inactive)	0.755	1.02	0.397	0.523	0.359	-0.585
NCCCCCCNC(=O)[C@@H]1C[C@@H]2C(=O)N3CCC[C@H]3C(=O)N2[C@@H]1c1cccc(OCCO)c1	1.06	-1.18 (inactive)	-0.822 (inactive)	-0.651 (inactive)	1.74	0.974 (inactive)	0.0686	1.1	0.73	0.0713	1.23	0.0549	0.798	-1.42 (inactive)	0.752	0.851	0.405	1.04	1.2	1.01
CCCCC(O)C1C=CC2C(=O)N(c3ccccc3)C(=O)C2N1Nc1ccccc1 (stereo not given)	0.24	0.102 (inactive)	-1.32 (inactive)	1.77 (inactive)	2.93	-0.193 (inactive)	-0.0355	-0.422	0.452	-0.153	0.664	0.696	0.91	0.759 (inactive)	0.564	-0.501	-0.633	-0.293	-0.699	1.16
C[N+](C)(C)CCCC[C@@H]1NC(=O)[C@@H]2C[C@H](C(=O)NCc3ccc(F)cc3)[C@H](c3ccc(O)cc3)N2C1=O	0.116	0.166 (inactive)	0.519 (inactive)	0.425 (inactive)	1.76	-0.66 (inactive)	-0.139	0.401	-0.146	-0.271	1.12	-0.277	0.216	1.26 (inactive)	0.535	-0.933	-0.617	-0.249	0.549	-0.879
CN(C)c1ccc(C(O)C2C=CC3C(=O)N(Cc4ccccc4)C(=O)C3N2n2cnnc2)cc1 (stereo not given)	-0.765	-1.24 (inactive)	0.396 (inactive)	-0.528 (inactive)	0.0442	0.372 (inactive)	0.123	0.359	-0.139	-0.0649	0.491	-0.393	0.562	-0.394 (inactive)	0.13	-0.56	0.268	-0.0523	0.114	1.28
O=C1N(Cc2ccccc2)c2ccccc2C[C@@]12COC(c1ccc(OCCCO)cc1)=N2	1.56	-0.91 (inactive)	-1.56 (inactive)	2.83 (inactive)	3	1.54 (inactive)	0.249	1.07	0.944	-0.0238	1.32	1.79	1.12	-0.136 (inactive)	0.596	1.31	-0.433	0.0633	-0.318	1.13
CC1CC/C=C\[C@H]2OC34C=CCN(C(C)(C)C)C(=O)[C@H]3N(CCCO)C(=O)[C@@H]4C2C(=O)O1 (stereo not given in full)	-0.672	0.884 (inactive)	0.743 (inactive)	1.14 (inactive)	1.86	0.545 (inactive)	-0.214	-0.556	-0.281	-0.249	0.28	-0.107	0.4	0.964 (inactive)	-0.0987	-0.592	-0.927	-0.943	-0.863	0.406
COC(=O)[C@@]1(Cc2ccccc2)N=C(c2ccc(OCCCO)cc2)O[C@H]1c1ccccc1CN=[N+]=[N-]	1.55	-0.605 (inactive)	-0.129 (inactive)	29.9 (active)	2.27	1.62 (inactive)	-0.0747	1.05	0.129	0.0267	1.61	0.287	0.652	12.9 (active)	0.722	0.893	-0.0505	0.323	0.21	1.09
O=C1c2ccccc2[C@@]2(Cc3ccccc3N(Cc3ccccc3)C2=O)[C@H](c2ccc(CO)cc2)N1Cc1ccccc1Cl	0.11	-0.251 (inactive)	-0.602 (inactive)	-2.35 (inactive)	-0.394	-0.499 (inactive)	-0.0812	-0.109	-0.149	-0.146	-0.493	-0.0131	0.28	-1.06 (inactive)	-0.377	-1.35	-0.804	-0.277	-0.666	0.54
C=C(CCCC)/C(=C/C[C@H](OC(=O)c1ccncc1)c1ccc(OCCO)cc1)c1cnc2ccccc2c1	1.51	0.144 (inactive)	-2.06 (inactive)	0.199 (inactive)	1.26	0.7 (inactive)	-0.0306	1.17	1.09	0.0129	1.47	-0.107	0.164	-0.0197 (inactive)	0.898	0.829	0.776	1.45	0.768	1.36

Reference: PubChem BioAssay
